From PubChem BioAssay AID1159580 (chemical genetic matrix, 2015)
Several values for one entry are separate records, joined by “and”; a condition that tells them apart may be missing. Identical values can stand only once. Among all 5,500 compounds or so, about 2,000 (36%) were called active. Not shown: some 18% with an inconclusive outcome. Cut-off read from the data, not from the text of the source: active = normalized growth mostly below about 0.91 (no sharp cut-off); inconclusive = no clear call, values can overlap the other calls; inactive = mostly above about 0.92. This is one part of the list.

Experiment: chemical genetic growth profiling, strain panel (AID 1159580);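 note: tested at 20 µM; growth read once vehicle control cultures reached saturation at 30 °C; 1 = growth at the plate median or of vehicle wells; lower values mean less growth of the strain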
Conditions: S. cerevisiae deletion strains, growth OD

Measured: normalized growth

O=C(Nc1ccc([N+](=O)[O-])cc1Cl)c1cc(Cl)ccc1O
active: locus YAL021C, strain ccr4, stronger effect = lower value 0.798 | locus YBL061C, strain skt5, stronger effect = lower value 0.818 | locus YBR009C, strain hhf1, stronger effect = lower value 0.896 | locus YBR023C, strain chs3, stronger effect = lower value 0.757 | locus YBR231C, strain swc5, stronger effect = lower value 0.69 | locus YBR279W, strain paf1, stronger effect = lower value 0.748 | locus YCL016C, strain dcc1, stronger effect = lower value 0.458 | locus YCL029C, strain bik1, stronger effect = lower value 1.15 [resistant] | locus YDL005C, strain med2, stronger effect = lower value 1.09 [resistant] | locus YDL035C, strain GPR1, stronger effect = lower value 0.856 | locus YDL040C, strain nat1, stronger effect = lower value 0.681 | locus YDR101C, strain arx1, stronger effect = lower value 1.22 [resistant] | locus YDR137W, strain rgp1, stronger effect = lower value 0.18 | locus YDR150W, strain NUM1, stronger effect = lower value 0.878 | locus YDR159W, strain sac3, stronger effect = lower value 0.785 | locus YDR162C, strain NBP2, stronger effect = lower value 0.832 | locus YDR195W, strain ref2 1.24 [resistant] | locus YER002W, strain NOP16, stronger effect = lower value 0.884 | locus YER015W, strain faa2, stronger effect = lower value 0.901 | locus YER016W, strain bim1, stronger effect = lower value 0.772 | locus YER111C, strain swi4, stronger effect = lower value 1.16 [resistant] | locus YGL167C, strain pmr1, stronger effect = lower value 0.606 | locus YGL240W, strain doc1, stronger effect = lower value 0.6 | locus YHR013C, strain ard1, stronger effect = lower value 0.627 | locus YHR079C, strain IRE1 (second series), stronger effect = lower value 1.14 [resistant] | locus YIL073C, strain SPO22, stronger effect = lower value 1.59 [resistant] | locus YIR030C, strain dcg1, stronger effect = lower value 1.14 [resistant] | locus YJL095W, strain BCK1 (second series), stronger effect = lower value 0.91 | locus YJL166W, strain qcr8, stronger effect = lower value 0.758
inactive: locus YAL026C, strain drs2, stronger effect = lower value 0.931 | locus YAL030W, strain snc1, stronger effect = lower value 0.937 | locus YAL040C, strain CLN3, stronger effect = lower value 0.969 | locus YBR021W, strain FUR4, stronger effect = lower value 0.898 | locus YBR171W, strain sec66, stronger effect = lower value 1.01 | locus YBR229C, strain ROT2, stronger effect = lower value 0.991 | locus YCL011C, strain gbp2, stronger effect = lower value 0.944 | locus YCL061C, strain MRC1 (second series), stronger effect = lower value 0.999 | locus YCL069W, strain vba3, stronger effect = lower value 0.959 | locus YCR088W, strain abp1, stronger effect = lower value 0.97 | locus YDL074C, strain BRE1, stronger effect = lower value 0.895 | locus YDL101C, strain DUN1, stronger effect = lower value 0.983 | locus YDL185W, strain tfp1, stronger effect = lower value 1.01 | locus YDL192W, strain arf1, stronger effect = lower value 1.01 | locus YDR001C, strain nth1, stronger effect = lower value 0.989 | locus YDR069C, strain doa4, stronger effect = lower value 1.03 | locus YDR297W, strain sur2, stronger effect = lower value 0.938 | locus YDR318W, strain mcm21, stronger effect = lower value 1.03 | locus YDR334W, strain swr1, stronger effect = lower value 0.981 | locus YDR335W, strain msn5, stronger effect = lower value 0.997 | locus YDR363W, strain ESC2, stronger effect = lower value 0.95 | locus YDR388W, stronger effect = lower value 0.989 | locus YDR392W, strain spt3, stronger effect = lower value 0.828 | locus YDR502C, strain sam2, stronger effect = lower value 1.02 | locus YEL003W, strain gim4, stronger effect = lower value 1.07 | locus YEL037C, strain rad23, stronger effect = lower value 1.01 | locus YEL061C, strain CIN8 (second series), stronger effect = lower value 1 | locus YEL061C, strain CIN8, stronger effect = lower value 0.965 | locus YER110C, stronger effect = lower value 0.934 | locus YER155C, strain BEM2 (second series), stronger effect = lower value 0.985 | locus YER155C, strain BEM2, stronger effect = lower value 0.99 | locus YER167W, strain BCK2, stronger effect = lower value 0.929 | locus YFR010W, strain ubp6, stronger effect = lower value 0.959 | locus YGL078C, strain dbp3, stronger effect = lower value 1.01 | locus YGL086W, strain mad1, stronger effect = lower value 0.954 | locus YGL173C, strain kem1, stronger effect = lower value 0.994 | locus YGL227W, strain vid30, stronger effect = lower value 0.997 | locus YGL248W, strain PDE1, stronger effect = lower value 0.932 | locus YGL253W, strain hxk2, stronger effect = lower value 0.933 | locus YGR078C, strain PAC10, stronger effect = lower value 0.948 | locus YGR135W, strain pre9, stronger effect = lower value 1.03 | locus YGR252W, strain gcn5, stronger effect = lower value 1.01 | locus YHR027C, strain rpn1, stronger effect = lower value 0.944 | locus YHR030C, strain SLT2, stronger effect = lower value 0.922 and 0.995 | locus YHR079C, strain IRE1, stronger effect = lower value 0.981 | locus YHR094C, strain hxt1, stronger effect = lower value 1.05 | locus YHR129C, strain ARP1, stronger effect = lower value 0.944 | locus YHR142W, strain chs7, stronger effect = lower value 0.967 | locus YHR200W, strain rpn10, stronger effect = lower value 1 | locus YIL066C, strain RNR3, stronger effect = lower value 0.9 | locus YIL125W, strain kgd1, stronger effect = lower value 1 | locus YJL092W, strain hpr5, stronger effect = lower value 0.965 | locus YJL095W, strain BCK1, stronger effect = lower value 0.91 and 1 | locus YJL115W, strain asf1, stronger effect = lower value 1.05 | locus YJL129C, strain trk1, stronger effect = lower value 1.13 | locus YJL134W, strain LCB3, stronger effect = lower value 0.978 | locus YJL154C, strain vps35, stronger effect = lower value 0.979 | locus YJL164C, strain tpk1, stronger effect = lower value 0.952 | locus YJL168C, strain set2, stronger effect = lower value 0.996 | locus YJL187C, strain SWE1 (second series), stronger effect = lower value 0.903 | locus YJR043C, strain POL32, stronger effect = lower value 0.929 | locus YJR066W, strain TOR1, stronger effect = lower value 0.904
